Measured values from ChEMBL document CHEMBL4513216, “Probing the Open Global Health Chemical Diversity Library for Multistage-Active Starting Points for Next-Generation Antimalarials” (ACS Infect Dis, 2020).
The campaign covered roughly 68,000 compounds. About 2,700 (4%) showed an effect of 50% or more. What follows is part of a selection rich in strong results, with near analogues and random picks from the rest.

tested on: Plasmodium berghei; assay: Screen against P. berghei liver stage (PbLuc), transformed with Luciferase, at 2uM; assay type: functional, HepG2; details: tested at 2 uM

Structure (SMILES) | INHIBITION
CC1=C(CCN2C[C@H](O)[C@@H](N3CCOCC3)C2)C(C)(C)CCC1 | -57.94%
CCN(CCNC(=O)C1CCN(C(C)=O)CC1)c1ccccc1C | 31.13%
O=C([C@@H]1C[C@@H]2CCN(C3CCOCC3)C[C@H]2O1)N1CCCC1 | -26.64%
O=c1[nH]c(NCCCO)nc2c1C1(CCCC1)Cc1ccccc1-2 | 43.82%
Cc1ccc(C(=O)NC2CCN(C(=O)Nc3ccccn3)CC2)o1 | 20.11%
O=C(COc1cccc(Cl)c1)N1CCOCC1c1ncon1 (configuration not stated) | -6.71%
Cc1ccnn1CC(=O)N(C)Cc1cnn(-c2ccccc2)c1 | 60.67%
Cn1ncnc1CNC1CCc2cc(Cl)ccc21 (configuration not stated) | 74.44%
Nc1nc2cn(C3CCCC3)c(=O)c-2c[nH]1 | -33.11%
COCC1CN(C(=O)Cc2cccc(F)c2)Cc2ccnn2C1 (configuration not stated) | 13.52%
N[C@@H]1CC[C@H](C(=O)NCCn2cc(Cl)cn2)C1 | 61.95%
CC(NCCN1CCN(C(=O)C2CCCC2)CC1)c1ccccn1 (configuration not stated) | -21.99%
CC(C)CCN1CC2(CCCN(C(=O)CNC(=O)N(C)C)C2)CCC1=O (configuration not stated) | 58.03%
CCCN1CCC(N2CCN(c3cccc(C)n3)CC2)CC1 | 36.24%
COc1ccc(OCc2nc(C(=O)N3CCCNC(=O)C3)co2)cc1 | 22.84%
CNC(=O)[C@@H](C1CCCCC1)N1CCC[C@H]1C(=O)N(C)CCN(C)C | 27.65%
Cn1cc(CN2CCc3c(CNC(=O)C4CC4)cncc3C2)cn1 | -5.13%
Cc1cnn(CC(C)NCC(=O)Nc2ccc(Cl)cn2)c1 (configuration not stated) | 42.11%
Cn1ccc(NC(=O)Cc2cccc(F)c2)n1 | 19.89%
COCCN1CCC2(CC1)CN(C(=O)c1ccco1)CCO2 | 45.22%
Cc1occc1C(=O)N1CCC2(CCN(Cc3nccs3)CC2)C1 | -114.33%
CS(=O)(=O)c1cc(Cl)cnc1C1CCN(C(=O)C2CCOCC2)CC1 | -33.32%
CS(=O)(=O)N1C[C@@H]2C[C@H](C(=O)N3CCOCC3)[C@H](C1)O2 | 54.01%
Cc1occc1C(=O)N1CCOCC2(CCN(C3CCOCC3)C2)C1 (configuration not stated) | 30.46%
Cc1cc(C)c2nc(CN3CCCC(c4cc[nH]n4)C3)cc(O)c2c1 (configuration not stated) | -45.64%
CC1c2ncc(COCC3CC3)n2CCN1C(=O)c1ccnn1C (configuration not stated) | 21.67%
CN(C)C(=O)NCC(=O)N1CCCC2(CCC(=O)N(CC3CC3)C2)C1 (configuration not stated) | 40.61%
